Results filed as inconclusive are left out. Activity calls are given as the source filed them. How the source made its calls, unless noted: active means hit-call score of the fitted dose curve at least 0.9, where 1 is the maximum; inactive means score below 0.9.
Experiments:
[1] = ATG_NFI_CIS: Attagene CIS-FACTORIAL HepG2 Assay for human Nuclear Factor I (NFI) (AID 2282989); conditions: HepG2 cis-regulatory reporter, NFI response element transcription; actives raise or lower the signal
In short: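 Reporter transcription driven by endogenous transcription factors in HepG2 cells; 24 h treatment. Quantitation by labelled RT-PCR fragments on capillary electrophoresis, gain- or loss-of-signal relative to DMSO.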

[2] = molecular target: Myc proto-oncogene protein (Homo sapiens) (UniProt P01106); experiment: ATG_Myc_CIS: Attagene CIS-FACTORIAL HepG2 Assay for human Myelocytomatosis (Myc) Proto-Oncogene Transcription Factor (AID 2282990); conditions: HepG2, Attagene cis-reporter transcription factor activity; actives raise or lower the signal
In short: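 DMSO-normalised, bidirectionally fitted reporter mRNA signal. HepG2 cells transfected with cis reporter constructs, treated 24 h; transcripts detected by RT-PCR, 6-FAM primer extension and CE.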

[3] = ATG_NF_kB_CIS: Attagene CIS-FACTORIAL HepG2 Assay for human Nuclear Factor Kappa B (NF-kB) (AID 2282991); conditions: HepG2 Attagene cis-factorial NF-kB reporter mRNA; actives raise or lower the signal
In short: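 Transient MRTU transfection of human HepG2 liver cells → 24 h chemical exposure → total RNA, oligo(dT) RT → PCR, 6-FAM primer extension, HpaI digest 2 h 37 C → CE fragment analysis. Bidirectional fitting, DMSO negative control.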

[4] = ATG_NRF2_ARE_CIS: Attagene CIS-FACTORIAL HepG2 Assay for human Nuclear Factor Erythroid 2 Related Factor 2 (NFR2) response to Antioxidant Response Elements (ARE) (AID 2282992); conditions: HepG2 Attagene ARE/NRF2 reporter, transcription factor activity; actives raise or lower the signal;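 on AC50: reporter mRNA level measured by RT-PCR and capillary electrophoresis fluorescence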
In short: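 HepG2 cells transiently transfected with multiplexed cis-regulated reporter transcription units measure endogenous transcription factor activity. Reporter mRNA at 24 h is quantified by RT-PCR, fluorescent labelling and capillary electrophoresis, with bidirectional fitting relative to DMSO.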

[5] = ATG_Oct_MLP_CIS: Attagene CIS-FACTORIAL HepG2 Assay for human Octamer-Binding Transcription Factor (Oct) (AID 2282993); conditions: HepG2 Attagene cis-factorial Oct reporter, mRNA; actives raise or lower the signal
In short: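 Transfected HepG2 cells, 24 h treatment. Reporter mRNA quantified by RT-PCR–capillary electrophoresis; bidirectional fitting against DMSO.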

[6] = molecular target: human Peroxisome Proliferator-activated Receptor delta (PPARd), PPARD (gene 5467) (UniProt Q03181); experiment: ATG_PPARd_TRANS: Attagene TRANS-FACTORIAL HepG2 Assay for human Peroxisome Proliferator-activated Receptor delta (PPARd) (AID 2283002; active means hit-call score of the fitted dose curve at least 0.9, where 1 is the maximum)
In short: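 Measured quantity: GAL4-UAS reporter transcript induction in HepG2 after 24 h chemical dosing, with NR-Gal4 chimeras supplied by transient transfection. Detection by RT-PCR and capillary electrophoresis; upward fit against DMSO.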

[7] = molecular target: Peroxisome proliferator-activated receptor gamma (Homo sapiens) (UniProt P37231); experiment: ATG_PPARg_TRANS: Attagene TRANS-FACTORIAL HepG2 Assay for human Peroxisome Proliferator-activated Receptor-gamma (PPARg) (AID 2283007; active means hit-call score of the fitted dose curve at least 0.9, where 1 is the maximum)
In short: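 Transient transfection of HepG2 with GAL4-UAS-driven reporter units; chemical dosing 24 h; total RNA → oligo(dT) RT → PCR with reporter primers → 6-FAM primer extension → HpaI digest 2 h 37 C → capillary electrophoresis. Positive direction vs DMSO.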

[8] = molecular target: human Peroxisome Proliferator-activated Receptor alpha (PPARa), PPARA (gene 5465) (UniProt Q07869); experiment: ATG_PPARa_TRANS: Attagene TRANS-FACTORIAL HepG2 Assay for human Peroxisome Proliferator-activated Receptor alpha (PPARa) (AID 2283001; active means hit-call score of the fitted dose curve at least 0.9, where 1 is the maximum)
In short: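 HepG2 cells transiently transfected with multiplexed GAL4-UAS reporter units and chimeric NR-Gal4 constructs were dosed for 24 h. Reporter mRNA was measured by RT-PCR with fluorescent labelling and capillary electrophoresis; gain of signal fitted against DMSO.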

[9] = molecular target: Nuclear receptor subfamily 1 group I member 2 (Homo sapiens) (UniProt O75469); experiment: ATG_PXR_TRANS: Attagene TRANS-FACTORIAL HepG2 Assay for human Pregnane X Receptor (PXR) (AID 2283008; active means hit-call score of the fitted dose curve at least 0.9, where 1 is the maximum)
In short: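 HepG2 cells transiently transfected with multiple reporter units, here a PXR-GAL4 chimera driving a GAL4-UAS reporter; 24 h compound exposure. Reporter mRNA measured by RT-PCR, FAM labelling and capillary electrophoresis; gain of signal fitted against DMSO baseline.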

[10] = molecular target: human RAR-related Orphan Receptor beta (RORb), RORB (gene 6096) (UniProt Q92753); experiment: ATG_RORb_TRANS: Attagene TRANS-FACTORIAL HepG2 Assay for human RAR-related Orphan Receptor beta (RORb) (AID 2283010; active means hit-call score of the fitted dose curve at least 0.9, where 1 is the maximum)
In short: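 In this TRANS-format test, human HepG2 cells express chimeric NR-Gal4 fusion proteins driving GAL4-UAS reporters. After 24 h dosing, reporter transcripts are measured by fluorescent RT-PCR/capillary electrophoresis, with DMSO as negative control.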

[11] = molecular target: Cellular tumor antigen p53 (Homo sapiens) (UniProt P04637); experiment: ATG_p53_CIS: Attagene CIS-FACTORIAL HepG2 Assay for human p53 Transcription Factor (AID 2282994); conditions: HepG2 p53 cis-element reporter, Attagene mRNA; actives raise or lower the signal
In short: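 HepG2 cells transiently transfected with multiplexed cis-regulated reporter transcription units read endogenous TF activity. After 24 h compound exposure, reporter mRNA was quantified by RT-PCR, fluorescent labelling, HpaI digestion and capillary electrophoresis; bidirectional fits versus DMSO baseline.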

[12] = molecular target: human Retinoic Acid Receptor beta (RARb), RARB (gene 5915) (UniProt P10826); experiment: ATG_RARb_TRANS: Attagene TRANS-FACTORIAL HepG2 Assay for human Retinoic Acid Receptor beta (AID 2283004; active means hit-call score of the fitted dose curve at least 0.9, where 1 is the maximum)
In short: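 Readout is reporter mRNA induction: RNA reverse-transcribed, PCR-amplified, FAM-labelled, HpaI-cut and resolved by capillary electrophoresis. Transiently transfected HepG2 cells carrying exogenous NR–Gal4 chimeras were dosed for 24 h; activity fitted upward relative to DMSO.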

[13] = BSK_3C_uPAR: BioMAP Diversity Plus: 3C Assay for Urokinase-type plasminogen activator receptor (uPAR) Biomarker Activity (AID 2282998); conditions: BioMAP 3C HUVEC, uPAR biomarker ELISA; actives raise or lower the signal
In short: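 Readout: ELISA for surface uPAR. System: human umbilical vein endothelial primary cells, 24 h after chemical exposure. Analysis: bidirectional fit, DMSO baseline.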

[14] = BSK_3C_VCAM1: BioMAP Diversity Plus: 3C Assay for Vascular cell adhesion molecule 1 (VCAM1) Biomarker Activity (AID 2282999); conditions: BioMAP 3C HUVEC, VCAM1 ELISA, cytokine-stimulated; actives raise or lower the signal
In short: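 Human umbilical vein endothelial cells were dosed with compound for 24 h, after which cell-surface VCAM-1 was quantified by ELISA. Bidirectional curve fitting used DMSO as negative control and activity baseline.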

[15] = BSK_4H_Eotaxin3: BioMAP Diversity Plus: 4H Assay for Eotaxin 3 Biomarker Activity (AID 2283000); conditions: primary human endothelial cells (HUVEC); actives raise or lower the signal
In short: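 Readout is Eotaxin-3 (CCL26) level by ELISA in primary human umbilical vein endothelial cells harvested 24 h after chemical exposure; activity fitted in both directions against DMSO control.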

[16] = read-out: Intercellular Adhesion Molecule 1 (ICAM1), ICAM1 (gene 3383); experiment: BSK_3C_ICAM1: BioMAP Diversity Plus: 3C Assay for Intercellular Adhesion Molecule 1 (ICAM1) Biomarker Activity (AID 2283003); conditions: primary human endothelial cells (HUVEC); actives raise or lower the signal
In short: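 Human vascular endothelial primary cells, 3C conditions, 24 h treatment. ICAM-1 by ELISA.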

[17] = BSK_3C_Proliferation: Cell Proliferation Assessment in the BioMAP Diversity Plus: 3C Assay (AID 2283006); conditions: primary human endothelial cells (HUVEC);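 on AC50: potency may reflect either rise or fall in cell number versus DMSO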
In short: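 Proliferation of human vascular endothelial primary cells after 48 h dosing, quantified as SRB-stained protein at 560 nm relative to DMSO.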

[18] = molecular target: Retinoic acid receptor alpha (Homo sapiens) (UniProt P10276); experiment: ATG_RARa_TRANS: Attagene TRANS-FACTORIAL HepG2 Assay for human Retinoic Acid Receptor alpha (RARa) (AID 2283005; active means hit-call score of the fitted dose curve at least 0.9, where 1 is the maximum)
In short: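 HepG2 cells transiently transfected with multiple reporter units expressing chimeric RARα-GAL4 fusion, with GAL4-UAS-driven reporters. After 24 h compound exposure, reporter mRNA induction quantified by RT-PCR and capillary electrophoresis with fluorescent labeling; gain-of-signal fitted relative to DMSO control.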

[19] = molecular target: human Retinoic Acid Receptor gamma (RARg), RARG (gene 5916) (UniProt P13631); experiment: ATG_RARg_TRANS: Attagene TRANS-FACTORIAL HepG2 Assay for human Retinoic Acid Receptor gamma (RARg) (AID 2283009; active means hit-call score of the fitted dose curve at least 0.9, where 1 is the maximum)
In short: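 HepG2, RARg-GAL4 TRANS system, 24 h exposure; reporter mRNA by RT-PCR + CE fluorescence; increase over DMSO.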

Measured: AC50

Chain of human RAR-related Orphan Receptor beta (RORb), RORB (gene 6096) (Q92753 whole entry, looked up, the tested form may be a part): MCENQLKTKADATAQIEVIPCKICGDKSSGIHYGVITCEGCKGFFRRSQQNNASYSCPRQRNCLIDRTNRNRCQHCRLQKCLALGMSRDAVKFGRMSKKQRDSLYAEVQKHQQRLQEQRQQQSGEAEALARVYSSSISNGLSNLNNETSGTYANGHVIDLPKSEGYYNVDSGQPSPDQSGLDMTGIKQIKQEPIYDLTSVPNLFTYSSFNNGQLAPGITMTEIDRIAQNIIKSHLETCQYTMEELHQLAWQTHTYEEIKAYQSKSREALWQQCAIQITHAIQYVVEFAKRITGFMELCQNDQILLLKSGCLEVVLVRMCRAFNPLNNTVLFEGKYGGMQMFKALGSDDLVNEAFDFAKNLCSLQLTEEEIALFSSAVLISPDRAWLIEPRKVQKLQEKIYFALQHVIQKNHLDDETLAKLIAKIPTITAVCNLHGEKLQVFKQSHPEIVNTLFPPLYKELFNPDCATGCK
Chain of Nuclear receptor subfamily 1 group I member 2 (Homo sapiens) (O75469 whole entry, looked up, the tested form may be a part): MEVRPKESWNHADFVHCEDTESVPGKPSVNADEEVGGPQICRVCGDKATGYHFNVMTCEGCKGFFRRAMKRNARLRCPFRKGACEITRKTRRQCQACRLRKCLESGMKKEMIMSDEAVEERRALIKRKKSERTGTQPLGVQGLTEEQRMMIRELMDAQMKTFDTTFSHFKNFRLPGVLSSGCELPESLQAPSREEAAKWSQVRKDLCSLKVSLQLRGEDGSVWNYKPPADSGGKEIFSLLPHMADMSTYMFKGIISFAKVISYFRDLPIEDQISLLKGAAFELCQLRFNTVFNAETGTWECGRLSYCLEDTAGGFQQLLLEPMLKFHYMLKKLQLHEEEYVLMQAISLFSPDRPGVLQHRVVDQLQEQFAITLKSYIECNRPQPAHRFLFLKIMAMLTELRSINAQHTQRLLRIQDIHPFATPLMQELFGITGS
Chain of Peroxisome proliferator-activated receptor gamma (Homo sapiens) (P37231 whole entry, looked up, the tested form may be a part): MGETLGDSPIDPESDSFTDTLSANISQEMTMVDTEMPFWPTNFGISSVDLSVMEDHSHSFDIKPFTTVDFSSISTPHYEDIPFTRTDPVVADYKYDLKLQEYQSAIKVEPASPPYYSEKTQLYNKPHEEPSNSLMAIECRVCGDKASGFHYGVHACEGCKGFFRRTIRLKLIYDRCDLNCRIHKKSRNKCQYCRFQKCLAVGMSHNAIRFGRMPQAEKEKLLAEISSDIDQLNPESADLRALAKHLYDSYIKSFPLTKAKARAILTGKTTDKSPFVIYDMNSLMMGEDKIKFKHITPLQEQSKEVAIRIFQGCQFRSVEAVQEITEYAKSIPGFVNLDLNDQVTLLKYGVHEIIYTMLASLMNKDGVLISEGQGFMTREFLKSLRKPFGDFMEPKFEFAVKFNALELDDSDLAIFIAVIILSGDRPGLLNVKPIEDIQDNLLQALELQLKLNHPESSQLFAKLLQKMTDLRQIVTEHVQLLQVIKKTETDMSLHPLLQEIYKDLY
Chain of human Retinoic Acid Receptor gamma (RARg), RARG (gene 5916) (P13631 whole entry, looked up, the tested form may be a part): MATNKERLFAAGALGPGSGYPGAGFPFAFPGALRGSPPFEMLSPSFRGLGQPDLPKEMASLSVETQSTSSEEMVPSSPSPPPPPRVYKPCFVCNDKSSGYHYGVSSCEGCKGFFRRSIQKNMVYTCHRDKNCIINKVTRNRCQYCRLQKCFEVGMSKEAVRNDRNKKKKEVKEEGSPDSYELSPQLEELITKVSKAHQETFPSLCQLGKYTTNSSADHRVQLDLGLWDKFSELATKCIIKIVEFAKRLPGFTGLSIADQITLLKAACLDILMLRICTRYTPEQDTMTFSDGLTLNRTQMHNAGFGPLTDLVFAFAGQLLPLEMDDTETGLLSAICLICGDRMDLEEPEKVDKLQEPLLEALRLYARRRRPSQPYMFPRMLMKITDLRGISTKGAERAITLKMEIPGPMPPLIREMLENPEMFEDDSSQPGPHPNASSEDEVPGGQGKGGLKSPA
Chain of human Peroxisome Proliferator-activated Receptor delta (PPARd), PPARD (gene 5467) (Q03181 whole entry, looked up, the tested form may be a part): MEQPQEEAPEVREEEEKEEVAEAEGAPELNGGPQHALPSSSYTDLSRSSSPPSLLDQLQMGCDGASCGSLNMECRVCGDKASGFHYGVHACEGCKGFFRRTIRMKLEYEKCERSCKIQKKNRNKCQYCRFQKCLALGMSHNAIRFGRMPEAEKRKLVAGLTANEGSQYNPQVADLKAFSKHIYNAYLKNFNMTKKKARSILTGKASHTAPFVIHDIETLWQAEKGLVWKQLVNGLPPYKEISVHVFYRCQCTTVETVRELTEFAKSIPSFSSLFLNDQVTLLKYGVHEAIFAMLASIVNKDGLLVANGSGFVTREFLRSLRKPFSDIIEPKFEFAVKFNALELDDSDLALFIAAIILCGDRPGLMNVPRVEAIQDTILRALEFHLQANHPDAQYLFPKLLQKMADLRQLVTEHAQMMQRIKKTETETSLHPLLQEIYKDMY
Chain of Myc proto-oncogene protein (Homo sapiens) (P01106 whole entry, looked up): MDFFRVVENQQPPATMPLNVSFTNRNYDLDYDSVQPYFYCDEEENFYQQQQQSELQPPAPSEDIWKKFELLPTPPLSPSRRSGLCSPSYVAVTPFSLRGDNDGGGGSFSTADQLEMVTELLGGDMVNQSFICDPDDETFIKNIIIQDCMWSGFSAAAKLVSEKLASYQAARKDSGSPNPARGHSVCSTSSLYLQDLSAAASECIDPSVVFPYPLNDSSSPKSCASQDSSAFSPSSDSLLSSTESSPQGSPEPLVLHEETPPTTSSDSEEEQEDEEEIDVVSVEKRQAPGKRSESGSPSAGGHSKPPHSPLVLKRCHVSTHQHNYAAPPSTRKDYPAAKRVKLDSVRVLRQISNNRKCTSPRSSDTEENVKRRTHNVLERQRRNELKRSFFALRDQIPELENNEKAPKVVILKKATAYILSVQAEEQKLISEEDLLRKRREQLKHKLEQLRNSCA
Chain of Cellular tumor antigen p53 (Homo sapiens) (P04637 whole entry, looked up): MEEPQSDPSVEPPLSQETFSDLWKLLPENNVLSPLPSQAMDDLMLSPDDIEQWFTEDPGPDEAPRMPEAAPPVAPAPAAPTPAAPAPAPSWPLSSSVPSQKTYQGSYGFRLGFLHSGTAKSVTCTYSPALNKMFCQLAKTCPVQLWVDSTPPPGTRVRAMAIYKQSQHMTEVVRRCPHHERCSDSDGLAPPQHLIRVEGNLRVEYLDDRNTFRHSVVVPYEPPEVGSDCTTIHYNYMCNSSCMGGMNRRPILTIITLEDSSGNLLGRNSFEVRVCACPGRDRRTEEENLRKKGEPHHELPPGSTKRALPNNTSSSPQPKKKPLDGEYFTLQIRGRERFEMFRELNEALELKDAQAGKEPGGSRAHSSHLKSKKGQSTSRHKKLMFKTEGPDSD
Chain of human Peroxisome Proliferator-activated Receptor alpha (PPARa), PPARA (gene 5465) (Q07869 whole entry, looked up, the tested form may be a part): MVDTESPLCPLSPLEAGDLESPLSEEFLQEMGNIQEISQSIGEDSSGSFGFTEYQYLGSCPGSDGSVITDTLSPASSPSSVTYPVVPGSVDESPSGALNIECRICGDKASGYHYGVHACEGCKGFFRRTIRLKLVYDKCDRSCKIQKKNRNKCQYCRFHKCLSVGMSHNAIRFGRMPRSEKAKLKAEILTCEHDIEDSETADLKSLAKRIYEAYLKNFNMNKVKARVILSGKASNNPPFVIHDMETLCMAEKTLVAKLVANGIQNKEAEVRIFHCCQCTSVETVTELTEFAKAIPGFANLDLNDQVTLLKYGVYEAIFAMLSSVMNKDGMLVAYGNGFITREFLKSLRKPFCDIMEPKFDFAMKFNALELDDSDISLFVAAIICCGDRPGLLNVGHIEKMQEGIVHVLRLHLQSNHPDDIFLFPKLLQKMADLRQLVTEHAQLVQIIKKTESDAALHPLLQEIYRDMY
Chain of human Retinoic Acid Receptor beta (RARb), RARB (gene 5915) (P10826 whole entry, looked up, the tested form may be a part): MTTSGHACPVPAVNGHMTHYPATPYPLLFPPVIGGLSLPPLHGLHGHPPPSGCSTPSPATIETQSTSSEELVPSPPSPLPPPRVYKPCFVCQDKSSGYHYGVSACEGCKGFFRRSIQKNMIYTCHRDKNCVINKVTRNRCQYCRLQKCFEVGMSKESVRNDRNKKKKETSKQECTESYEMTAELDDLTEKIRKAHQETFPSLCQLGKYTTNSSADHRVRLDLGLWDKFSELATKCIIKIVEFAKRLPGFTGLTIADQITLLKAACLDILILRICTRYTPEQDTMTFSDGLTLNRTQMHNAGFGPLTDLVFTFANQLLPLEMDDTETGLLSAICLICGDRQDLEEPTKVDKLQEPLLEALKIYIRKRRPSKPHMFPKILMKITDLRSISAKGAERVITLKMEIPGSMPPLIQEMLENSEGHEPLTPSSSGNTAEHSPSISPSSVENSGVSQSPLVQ
Chain of Retinoic acid receptor alpha (Homo sapiens) (P10276 whole entry, looked up, the tested form may be a part): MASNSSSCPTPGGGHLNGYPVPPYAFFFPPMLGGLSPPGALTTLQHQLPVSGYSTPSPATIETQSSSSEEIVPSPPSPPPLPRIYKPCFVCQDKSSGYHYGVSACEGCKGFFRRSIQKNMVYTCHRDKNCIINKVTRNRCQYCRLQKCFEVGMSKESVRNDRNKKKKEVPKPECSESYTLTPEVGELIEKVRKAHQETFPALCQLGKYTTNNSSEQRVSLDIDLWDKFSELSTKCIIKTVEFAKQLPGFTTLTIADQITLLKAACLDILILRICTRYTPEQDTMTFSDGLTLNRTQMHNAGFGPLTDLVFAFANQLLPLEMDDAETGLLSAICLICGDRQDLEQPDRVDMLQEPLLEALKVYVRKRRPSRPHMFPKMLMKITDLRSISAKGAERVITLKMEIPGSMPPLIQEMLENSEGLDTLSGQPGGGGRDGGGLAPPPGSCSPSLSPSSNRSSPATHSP

COC(=O)C1=C(C)NC(C)=C(C(=O)OCCN(C)Cc2ccccc2)C1c1cccc([N+](=O)[O-])c1 (stereo not given)
inactive: [1] | [2] | [3] | [4] | [5] | [6]
active: [7] 27.7 µM

O=C(O)CCCCCCCCCCC(=O)O
inactive: [1] | [2] | [3] | [4] | [5] | [8] | [9] | [10]

CCCC(=O)OCCC(C)CCC=C(C)C (stereo not given)
inactive: [1] | [2] | [8] | [9] | [10]
active: [3] 72 µM | [4] 78.7 µM | [5] 100 µM | [7] 31 µM

CN(C)CCCN
inactive: [1] | [2] | [3] | [4] | [5] | [11] | [7] | [9]

OCCOc1cccc(OCCO)c1
inactive: [1] | [2] | [3] | [4] | [5] | [6] | [12] | [7] | [9]

Cc1ccc(C(=O)O)o1
inactive: [1] | [2] | [3] | [4] | [5] | [9]

CC(C)(C)c1cc(CCC(=O)NN)cc(C(C)(C)C)c1O
inactive: [1] | [2] | [3] | [4] | [5] | [11] | [9]

CC(CCO)CCCC(C)(C)O (stereo not given)
inactive: [1] | [2] | [3] | [4] | [5] | [8] | [6] | [7] | [9]

CC1COc2ccccc2N1C(=O)C(Cl)Cl (stereo not given)
inactive: [1] | [2] | [3] | [6] | [16] | [7]
active: [4] 6.61 µM | [5] 30.6 µM | [13] 5.99 µM | [14] 11.3 µM | [15] 7.09 µM | [17] 5.24 µM | [9] 6.46 µM

CC1(C)OC[C@@H]2O[C@@]3(C(=O)O)OC(C)(C)O[C@H]3[C@@H]2O1
inactive: [1] | [2] | [3] | [4] | [5] | [18] | [9]

CC1=CC(=O)NS(=O)(=O)O1
inactive: [1] | [2] | [3] | [4] | [5] | [6]

Cc1ccc(O)c(C(C)(C)C)c1
active: [2] 79.5 µM | [3] 100 µM | [4] 25.2 µM | [13] 20 µM | [14] 30 µM | [15] 35 µM | [16] 33.7 µM | [17] 15.1 µM | [9] 19.1 µM
inactive: [1] | [11] | [6] | [10]

O=c1oc(=O)c2cc3c(=O)oc(=O)c3cc12
inactive: [1] | [2] | [3] | [4] | [5] | [6] | [7] | [9] | [19]

C=C(C)C(=O)OCc1ccccc1
inactive: [1] | [2] | [3] | [4] | [5] | [8] | [6] | [7] | [9]

COc1c(Cl)c(Cl)c(Cl)c(Cl)c1Cl
active: [9] 10.3 µM
inactive: [1] | [2] | [3] | [4] | [5]

O=C(COc1ccc(Cl)cc1)N1CCN(Cc2ccc3c(c2)OCO3)CC1
inactive: [1] | [2] | [3] | [5] | [8] | [9]
active: [4] 100 µM

CNC[C@H](O)c1cccc(O)c1
not listed: [5] | [6] | [7] | [8] | [10] | [18]
inactive: all other assays above

O=C(O)c1ccc(C(=O)O)cc1
inactive: [1] | [2] | [3] | [4] | [5] | [11] | [9]

OC1OC[C@@H](O)[C@H](O)[C@H]1O (stereo not given in full)
not listed: [5] | [6] | [7] | [9] | [12] | [18] | [19]
inactive: all other assays above

COc1nc(C)nc(N)n1
inactive: [1] | [2] | [3] | [4] | [5] | [8] | [7] | [9]

C=C(C)C(=O)NCCCN(C)C
inactive: [1] | [2] | [3] | [4] | [5] | [11] | [9] | [10]

CCCCN
inactive: [1] | [2] | [3] | [4] | [5] | [11] | [7] | [10]

CC(C)(Oc1ccc(CCNC(=O)c2ccc(Cl)cc2)cc1)C(=O)O
inactive: [1] | [2] | [3] | [4] | [5] | [9]
active: [6] 79.4 µM | [7] 27.6 µM

CC(C)(N)CO
inactive: [1] | [2] | [3] | [4] | [5] | [11] | [9]

C=O
inactive: [1] | [2] | [3] | [5] | [12] | [18] | [9] | [19]

O=C1NC(=O)c2ccccc21
inactive: [1] | [2] | [3] | [8] | [7]

CCCC1CCC(=O)O1 (stereo not given)
inactive: [1] | [2] | [3] | [5] | [11] | [6] | [9] | [10]
